Shown are actives, neighbours in structure and some others; about 28% of the full set was active somewhere.
CYP2C9 act = CYP2C9 (human) activation. 96,000 compounds, 1.4% hits. recombinant CYP2C9, luciferin-H conversion, luminescence; stronger effect = higher value; factor 1 = untreated enzyme, 0 = blocked. activation factor at 5 µM. AID 1024. P11712;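 active = activation factor of 2 or more for CYP2C9 at a 5 µM dose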
CYP2C19 activ = activators of human cytochrome P450 2C19; P33261; recombinant CYP2C19, luciferin-H EGE luminescence; stronger effect = higher value; 0 = fully inhibited enzyme, 1 = untreated enzyme; activation factor at 5 µM; 96,000 tested, under 10 active;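 active = activation factor of at least 2 at 5 µM in the primary screen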
CYP2C19 inh = inhibitors of human CYP2C19; AID 778; P33261; inhibition, % at 5 µM; CYP2C19 Supersomes, luciferin-H EGE luminescence, 30 min; 96,000 compounds, 21% hits;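 active = CYP2C19 inhibition above a set limit at 5 µM in the primary screen, cut at about 50% in these data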
CYP2C9 inhib = human CYP2C9 inhibition. AID 777. inhibition, % at 5 µM. 96,000 compounds, 20% hits. P11712. CYP2C9 Supersomes, luciferin-H conversion, luminescence;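 active = blocking of liver enzyme CYP2C9 beyond about 50% at 5 µM, limit read from the data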
D1 mod = D1 dopamine receptor (human) allosteric modulation. 58,000 compounds, 5.9% hits. P21728. B-score at 10 µM. HEK293 D1, CRE-luciferase, dopamine EC30 potentiation; actives deviate in either direction;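 active = luminescence count or its row- and column-corrected plate score outside the 99.7% band of the plate's sample wells, on either side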
DAT uptake mod = changed human dopamine transporter uptake under cocaine IC80 | Q01959 | LLC-PK1 hDAT cells, [14C]-dopamine uptake with cocaine IC80; actives deviate in either direction | 110,000 compounds, 1.3% hits | B-score at 10 µM;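 active = Z score or B-score, a plate-position-corrected score, falls beyond the plate's 99.7% confidence bounds, in either direction; inactive = both scores lie inside the 99.7% bounds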
Target sequence (Q01959 whole entry, looked up): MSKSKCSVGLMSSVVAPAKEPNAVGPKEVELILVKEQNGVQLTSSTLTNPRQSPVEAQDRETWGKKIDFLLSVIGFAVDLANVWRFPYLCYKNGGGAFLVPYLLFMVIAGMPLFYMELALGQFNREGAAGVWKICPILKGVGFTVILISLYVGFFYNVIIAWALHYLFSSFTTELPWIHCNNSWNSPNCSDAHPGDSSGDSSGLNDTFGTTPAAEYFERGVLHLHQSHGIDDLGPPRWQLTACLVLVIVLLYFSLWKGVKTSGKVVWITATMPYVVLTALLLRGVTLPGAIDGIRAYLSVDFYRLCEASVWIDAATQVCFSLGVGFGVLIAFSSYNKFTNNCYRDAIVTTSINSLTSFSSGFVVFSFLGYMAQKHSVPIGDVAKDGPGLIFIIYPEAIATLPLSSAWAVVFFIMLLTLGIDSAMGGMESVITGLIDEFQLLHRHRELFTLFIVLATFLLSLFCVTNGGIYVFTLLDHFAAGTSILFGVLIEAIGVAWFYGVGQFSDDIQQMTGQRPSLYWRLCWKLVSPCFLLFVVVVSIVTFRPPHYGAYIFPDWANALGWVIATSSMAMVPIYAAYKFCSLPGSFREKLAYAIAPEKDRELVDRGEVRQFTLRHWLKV
Numbers stand for hits; n = inactive; x = not tested or not shown.

SMILES	CYP2C9 act	CYP2C19 activ	CYP2C19 inh	CYP2C9 inhib	D1 mod	DAT uptake mod
CCOc1ccc(N(CC(=O)NCCCOC)S(C)(=O)=O)cc1	n	n	n	n	n	n
COc1cccc(Cn2cnc3c(NS(=O)(=O)c4ccc(Cl)cc4)c(C)c(C)cc32)c1	n	n	n	n	x	n
COc1cc(C=O)ccc1OCc1c(C)noc1C	n	n	84.7	n	x	n
Nc1nonc1C(=O)NCCNCc1cc(Br)ccc1OCc1ccccc1F	n	n	57	n	-3.3	n
Cc1cc(C)c2c(-n3cccc3)nn(CC#N)c2n1	n	n	n	n	x	n
CCOc1ccc(NC(=O)CSc2nnc(-c3ccccc3Cl)n2Cc2ccco2)cc1	n	n	86	96	n	n
Cc1cccc(OCc2nnc(SCC(=O)Nc3ccc(C)c(Cl)c3)o2)c1	n	n	n	n	n	n
O=C(Nc1ccc2c(c1)OCO2)C1CCN(S(=O)(=O)Cc2ccccc2)CC1	n	n	n	55.2	n	n
Cc1[nH]nc(N=CC2=C(O)CC(c3ccco3)CC2=O)c1-c1ccccc1 (configuration not stated)	n	n	n	60.7	n	n
CC(=O)c1cccc(OCCN2C(=O)NC(C)(C)C2=O)c1	n	n	n	50	n	n
O=C1CC(N2CCC(O)(c3ccc(Cl)cc3)CC2)C(=O)N1Cc1ccc(N2CCCC2=O)cc1 (configuration not stated)	n	n	80.4	n	n	n
Cc1c2cc(O)c(=O)cc-2oc2cc(O)c(O)cc12	n	n	n	81.6	x	n
O=C(NC1CCCCCC1)C1CC(=O)N(Cc2ccccc2)C1 (configuration not stated)	n	n	n	n	n	n
O=C(OCC(=O)N1CCc2ccccc21)c1ccc(Cl)nc1	n	n	n	n	x	n
COc1nc(OC)nc(N2CCC(C(=O)NCc3ccco3)CC2)n1	n	n	n	n	n	n
Cc1ccc(C(c2nnnn2C2CCCCC2)N(C)C2CCCCC2)cc1 (configuration not stated)	n	n	n	n	x	n
COc1ccc(NS(=O)(=O)c2ccc(-n3nnc4ccccc43)c([N+](=O)[O-])c2)cc1	n	n	73.9	92.9	x	n
Cc1ccc(C(=O)N/C(=C\c2cn(-c3ccccc3)nc2-c2ccccc2)C(=O)N2CCOCC2)cc1	n	n	n	n	x	n
COc1ccc(C)cc1NC(=O)CSc1nnc(COc2ccccc2)n1Cc1ccco1	n	n	87	n	n	x
CC(=O)c1ccc(OCC(O)CN2C(C)(C)CC(O)CC2(C)C)cc1 (configuration not stated)	n	n	n	n	n	n
Cc1ccc(-c2cc(C(=O)N/N=C/c3c(C)nn(C)c3C)c3ccccc3n2)c(C)c1	n	n	94	96	x	n
COc1ccc(OCC(O)Cn2cnc(-c3ccc(Br)cc3)c2)cc1 (configuration not stated)	x	x	x	x	x	n
CC1Cc2ccccc2N1C(=O)CSc1nnc(CNc2ccccc2)o1 (configuration not stated)	n	n	n	n	n	n
Cc1ccnc(NS(=O)(=O)c2ccc(Oc3ccccc3)cc2)c1	n	n	67	n	x	n
O=C(Nc1ccc2c(c1)OCO2)C1CCN(Cc2cnn(-c3ccccc3)c2-n2cccc2)CC1	n	n	n	69.4	n	n
SMILES	CYP2C9 act	CYP2C19 activ	CYP2C19 inh	CYP2C9 inhib	D1 mod	DAT uptake mod
COc1ncccc1-c1nnn(-c2ccc(Cl)nc2)n1	x	x	x	x	x	n
CCC(=O)N1CCC2(CC1)Oc1ccc(F)cc1C(=O)C21CC(c2ccccc2)=NO1 (configuration not stated)	x	x	x	x	x	n
O=C(Nc1ccccc1)N1CCN(c2nc3ccccc3s2)CC1	n	n	63	59	n	n
O=S(=O)(NCCc1ccccc1)c1cccc(S(=O)(=O)N2CCOCC2)c1	n	n	89	61	n	n
COc1ccc(C(=O)O)cc1S(=O)(=O)NCCCN1CCCC1=O	n	n	n	n	x	n
O=C(Cc1ccccc1)NCCn1ccc2ccccc21	n	n	76	n	n	n
Cc1ccc(N(C)C(=O)N2CCN(S(=O)(=O)c3c(C)cc(C)cc3C)CC2)cc1	n	n	64.2	74.9	x	n
FC(F)Oc1ccc(NC(=S)NCc2ccccc2)cc1Cl	2.2	n	50.0	n	x	n
N#Cc1c(NCc2ccccc2)ccnc1NCc1cccnc1	n	n	99	56	n	n
Cc1ccc(C)c(S(=O)(=O)N2CCN(CC(=O)Nc3ccc4c(c3)OCCO4)CC2)c1	n	n	84.7	n	x	n
CCCCCOc1ccc(NC(=O)C(=O)NCCCn2ccnc2)cc1	n	n	89	83	x	n
c1ccc2c(c1)NC(CN1CCOCC1)CO2 (configuration not stated)	n	n	53.0	n	n	n
CCOC(=O)C(NC(=O)c1ccc(OC)cc1)(Nc1cc(C)on1)C(F)(F)F (configuration not stated)	n	n	n	n	x	n
Cc1ccc(-n2cnc3cc(NCc4cccs4)ccc32)cc1	n	n	90	93	x	n
COC(=O)C1=C(C)NC2=C(C1c1ccc(O)cc1)S(=O)(=O)c1ccccc12 (configuration not stated)	n	n	62.1	87.0	x	n
O=C(CSc1nc2ccccc2c(=O)n1CCC(=O)N1CCCCC1)NCc1ccccc1	x	x	x	x	n	n
Nc1nnc(SCc2ccccc2)n1-c1ccccc1	x	x	x	x	x	n
C=CCNC(=O)c1onc(CSc2ccc(Cl)cc2)c1C(=O)O	n	n	n	73.4	x	n
CCN(CC)C(=O)c1sc(NC(=O)C(Sc2ccccc2)c2ccccc2)c(C(=O)OC(C)C)c1C (configuration not stated)	n	n	n	84	x	n
COc1cc(C(=O)OCC(=O)NC2CCCC2)cc(NC(=O)c2ccco2)c1OC	n	n	78	73	n	n
CC1CCN(C(=O)CSc2nnc(CNc3ccc(F)cc3)n2Cc2ccco2)CC1	n	n	n	n	x	n
COCCCNS(=O)(=O)c1ccc2c(c1)OCCO2	n	n	78	n	n	n
O=S(=O)(c1ccc(Cl)s1)N1CCCc2cccc(O)c21	n	n	72	n	x	n
Cn1nc(C(=O)NC2=NCCS2)ccc1=O	n	n	n	n	x	n
COc1ccc(F)cc1S(=O)(=O)NC1CCCCCC1	n	n	n	n	n	n
CCNC(=O)COc1ccc2ccccc2c1	n	n	n	n	n	n

Assay outcomes from PubChem.
